DT40 TDP1 no CPT = qHTS for Inhibitors of human tyrosyl-DNA phosphodiesterase 1 (TDP1): qHTS in cells in absence of CPT | DT40 Tdp1-/- hTDP1 cells, no CPT, ATP luminescence, 48 h | Potency, µM (highest dose often 46.2 µM), without a hit: top-dose activity change, negative = growth inhibition, most hits filed as inhibitors | 15% of 420,000 active; also: potency is read from the fitted curve at half-maximal effect; nearly all actives have a fitted effect of over 55% in size
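Cells were dispensed at 400 per well, compounds added by pin tool, plates incubated ≥48 hr at 37 °C, then CellTiter-Glo added for 30 min at room temperature before luminescence reading. Line: DT40 Tdp1-/- complemented with hTDP1; camptothecin omitted.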
HT1080 IDH1KD tx = toxicity to HT-1080 IDH1 knockdown cells (counter line). HT-1080 IDH1 knockdown viability, ATP luminescence, 48 h. 2% of 360,000 active. Potency, µM (doses to about 46.1 µM), for the others: top-dose activity, negative = toxicity, hits mostly cytotoxic;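 also: potency is read from the fitted curve at half-maximal effect; 0% = DMSO wells and -100% = cell-free medium wells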
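Viability of IDH1-knockdown HT-1080 fibrosarcoma cells was assessed by CellTiter-Glo after 48 h at 37 °C with titrated compound; concentration-effect curves were classified by fit quality and response size.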
HT1080-NT tox = kills 2HG-producing HT-1080-NT fibrosarcoma cells; 1.6% of 360,000 active; HT-1080-NT fibrosarcoma viability, CellTiter-Glo ATP luminescence, 48 h; Potency, µM (top dose mostly 46.1 µM), without a hit: at the top dose activity, negative = less viability, actives largely listed as cytotoxic;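 also: NT is the 2HG producing partner of a matched IDH1 knockdown line; potency is read from the fitted curve at half-maximal effect; 0% = DMSO-treated cells and -100% = media-only wells without cells; nearly all actives have a fitted effect of over 55% in size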
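A 48-hour cytotoxicity screen used HT-1080-NT cells plated 2 hours before compound delivery. ATP-based CellTiter-Glo luminescence measured viability, normalized to DMSO and no-cell controls.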
TDP1 cell CPT = growth inhibition of DT40 Tdp1-/-;hTDP1 cells with camptothecin (screen for TDP1 inhibitors). Potency, µM (titrated, usually from 46.2 µM), without a hit: top-dose activity change, negative = growth inhibition, usual class: inhibitors. chicken DT40 Tdp1-/-;hTDP1 cells + 20 nM CPT, ATP luminescence, 48 h. 12% of 420,000 active; also: potency is read from the fitted curve at half-maximal effect; nearly all actives have a fitted effect of over 55% in size
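Chicken DT40 Tdp1-/- cells stably complemented with human TDP1 were seeded at 400 cells/well in medium containing 20 nM camptothecin, exposed to pin-transferred compounds, and grown at 37 °C for at least 48 hr. Viability was read as ATP luminescence.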
IL1B secr inh = inflammasome signaling inhibition, IL-1 beta readout. THP-1 LPS/ATP IL-1B secretion, AlphaLISA, 16 h; stronger effect = lower value. activity change, % at 57.5 µM. 4.7% of 360,000 active; in the data active = activity change below about -50%; inconclusive = mostly about -30% to -49%
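Secreted IL-1B measured by AlphaLISA bead assay after 16 h compound exposure of THP-1 cells; compounds (final up to 57.5 uM) added 1 h before LPS (250 ng/mL) and ATP (1.25 mM) stimulation; lower signal means less secretion.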
12-LOX inh = blocks human arachidonate 12S-lipoxygenase; P18054; purified 12hLO, xylenol orange hydroperoxide absorbance; Potency, µM (titrated, usually from 108 µM), for the others: at the top dose activity change, negative = inhibition, usual class: inhibitors; 1.1% of 580,000 active; AID 1671190; also: potency is read from the fitted curve at half-maximal effect
Target sequence (P18054 whole entry, looked up): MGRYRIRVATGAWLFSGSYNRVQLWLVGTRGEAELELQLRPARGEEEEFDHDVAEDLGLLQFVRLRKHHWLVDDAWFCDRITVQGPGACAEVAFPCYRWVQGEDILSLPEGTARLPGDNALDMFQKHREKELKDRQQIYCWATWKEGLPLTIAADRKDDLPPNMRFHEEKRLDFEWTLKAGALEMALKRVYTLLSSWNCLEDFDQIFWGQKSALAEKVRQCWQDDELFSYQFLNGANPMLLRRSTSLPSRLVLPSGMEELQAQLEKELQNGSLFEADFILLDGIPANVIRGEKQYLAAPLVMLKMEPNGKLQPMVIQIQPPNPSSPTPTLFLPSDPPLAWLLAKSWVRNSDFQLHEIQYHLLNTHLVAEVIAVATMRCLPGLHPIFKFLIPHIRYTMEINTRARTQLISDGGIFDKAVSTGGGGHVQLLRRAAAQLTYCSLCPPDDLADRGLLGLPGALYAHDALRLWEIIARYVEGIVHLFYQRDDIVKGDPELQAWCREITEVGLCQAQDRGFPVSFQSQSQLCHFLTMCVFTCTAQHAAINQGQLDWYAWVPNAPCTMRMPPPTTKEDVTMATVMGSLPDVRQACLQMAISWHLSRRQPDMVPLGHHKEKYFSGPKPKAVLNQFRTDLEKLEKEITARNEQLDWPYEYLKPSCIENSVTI
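Purified human 12hLO at 150 nM in 25 mM Hepes, 0.01% Triton X-100, pH 7.0, preincubated 15 min at room temperature with compound. Reaction started with 40 uM arachidonic acid, 30 min at room temperature. Hydroperoxide measured by Fe-xylenol orange, 573/405 nm absorbance ratio.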
Starred values were filed as active, the others as inactive; ? = inconclusive; . = no result given; [ ] = remark or other dose. The sample as a whole holds a higher share of hits than the screen did. Unless noted, calls follow the shape of the dose curve; as a rule, active = well fitted curve in the direction sought with a large enough effect; inconclusive = small, poorly fitted or top-dose-only effect, or another doubt; inactive = no such curve, though single readings can be large; an effect the other way counts as inactive or inconclusive. Unless noted, % is scaled to controls: 0 for no effect and ±100 for the full control effect.

SMILES | DT40 TDP1 no CPT | HT1080 IDH1KD tx | HT1080-NT tox | TDP1 cell CPT | IL1B secr inh | 12-LOX inh
Cc1ccc(CC(Cc2nc3ccccc3[nH]2)c2nc3ccccc3[nH]2)cc1 (stereo not given) | 27µM* | . | . | 27µM* | . | .
Cc1ccc(F)cc1NC(=O)CCNC(=O)c1ccc([N+](=O)[O-])cc1 | ? | 6% | 3% | -23% | -74* | 12%
CCCCCCn1c(CN2CCN(c3ccccc3)CC2)nc2c1c(=O)n(C)c(=O)n2C | . | . | . | . | . | 2%
Cc1ccc2cc(CN(CC3CCCO3)C(=S)Nc3ccccc3)c(=O)[nH]c2c1C (stereo not given) | 2.6µM* | ? | ? | 2.9µM* | -53* | -22%
COc1ccc(NC(=O)CSc2ncc(-c3ccc(F)cc3)o2)cc1OC | . | . | . | . | . | -27%
C=C1C(=O)OC2C[C@@]3(C)CCCC(=C)[C@@H]3CC12 (stereo not given in full) | 24µM* | . | . | 27µM* | . | .
COc1ccc(N2C(=O)C(Cl)=C(Nc3c(C)n(C)n(-c4ccccc4)c3=O)C2=O)cc1 | 5.8µM* | -1% | 1% | 2.6µM* | -13 | ?
Cc1noc(C)c1C(=O)N1CC(c2nc(CCc3ccccc3)no2)C1 | . | . | . | . | . | 19%
CCc1ccc(S(=O)(=O)c2nnn(-c3ccc(F)cc3)c2N)cc1 | 16µM* | . | . | 23µM* | . | -9%
O=C(CCC1CCCN(S(=O)(=O)c2ccccc2F)C1)NC1CCS(=O)(=O)C1 (stereo not given) | . | . | . | . | . | 62%
COc1ccccc1NC(=S)NCc1ccc(Cl)cc1 | ? | 2% | 4% | 0% | -6 | 11µM*
CC(NS(=O)(=O)OCC(Cl)(Cl)Cl)c1ccc(C(C)(C)C)cc1 (stereo not given) | ? | 29µM* | ? | 16µM* | -72* | -1%
CN1c2cc(C(=O)NCc3ccc(OC(F)(F)F)cc3)ccc2C(=O)N2CCCCC21 (stereo not given) | . | . | . | . | . | 0%
Cc1c(S(=O)(=O)c2ccc(Br)cc2)nnn1-c1ccc(Br)cc1 | . | . | . | . | . | -3%
FC(F)(F)c1cc(CO[C@H]2CCCN[C@H]2c2ccccc2)cc(C(F)(F)F)c1 | 13µM* | . | . | 11µM* | . | 7%
COc1cc(-c2nc3ccc(C)cn3c2NCc2ccccc2)ccc1-c1cccc(Cl)c1 | ? | -11% | ? | ? | -7 | ?
Cc1ccc(F)cc1S(=O)(=O)N1C[C@@H](F)C[C@H]1C(=O)N1CCc2ccccc2C1 | . | . | . | . | . | 17%
CCC(=O)N1CCCC(C)(C(=O)Nc2ccc(C)c(C)c2)C1 (stereo not given) | -18% | 3% | -3% | -20% | -12 | -2%
Cc1ccc2oc(-c3ccc(Cl)c(NC(=O)c4cc([N+](=O)[O-])ccc4N4CCOCC4)c3)nc2c1 | . | . | . | . | . | 15%
CCOC(=O)CN(C)C(=O)c1cnn(-c2ncc3c(n2)-c2ccccc2CCC3)c1C | ? | . | . | 4%[9.04 µM] | . | -1%
C[n+]1c(/C=C/c2ccc(F)cc2)ccc2ccccc21 | 2.5µM* | . | . | 3.5µM* | . | .
COc1ccc(Cl)cc1S(=O)(=O)Nc1ccc2c(c1)n(C)c(=O)n2C | ? | ? | ? | 15µM* | 25 | ?
COc1ccc(CCNc2cc(-c3ccccc3)nc3ncnn23)cc1 | ? | -13% | 0% | 23µM* | 0 | -3%
CCOC(=O)C1CCN(c2cc3c(cc2NC(=O)c2ccccc2)n(C)c(=O)n3C)CC1 | 8.2µM* | 5% | -8% | 21µM* | 9 | 9%
Nc1nc(CN2CCN(c3ccccn3)CC2)nc(Nc2ccc(Cl)cc2)n1 | 6.5µM* | -30% | -32% | ? | -22 | -23%
SMILES | DT40 TDP1 no CPT | HT1080 IDH1KD tx | HT1080-NT tox | TDP1 cell CPT | IL1B secr inh | 12-LOX inh
CCOc1ccc(Nc2ncnc3c2cnn3-c2ccc(F)cc2)cc1 | -25% | . | . | -19% | . | -20%
OC(c1ccc(-c2ccccc2)cc1)c1ncc(-c2ccc(F)cc2)[nH]1 (stereo not given) | ? | ? | ? | 29µM* | 27 | -2%
CCCCNCCCOc1cccc(Cl)c1Cl | ? | ? | ? | 15µM* | -64* | -12%
CCN1CCN(c2cc(C)c3cc(NC(=O)c4ccc(Br)o4)ccc3n2)CC1 | ? | ? | -28% | ? | -2 | -9%
Cn1c(=O)c2[nH]c(CN3CCC(Cc4ccccc4)CC3)nc2n(C)c1=O | . | . | . | . | . | 5%
CCn1cc2nc(SCC(=O)Nc3ccc(OC)c(OC)c3)n(Cc3ccc(Cl)cc3)c(=O)c2n1 | ? | . | . | 18µM* | . | -25%
CCC(C)[C@H](NC(=O)Nc1ccc(Oc2ccccc2)cc1)C(=O)O (stereo not given in full) | -27% | -1% | -1% | -8% | 33 | 12%
CCOC(=O)C1CCN(C(=O)c2cc3c(s2)-c2ccccc2OC3)CC1 | ? | -11% | -12% | 15µM* | 22 | 112%
COc1ccc(-c2cc(C(F)(F)F)nc(SCCC(=O)NCc3ccccc3)n2)cc1 | 18µM* | -16% | -18% | ? | -16 | 5%
O=C(CSc1nc(-c2ccccc2)cs1)Nc1nccs1 | 16µM* | ? | ? | ? | 36 | 38%
Cc1ccc2cc(C#N)c(N3CCCN(C(=O)c4cnccn4)CC3)nc2c1 | ? | -2% | -1% | ? | -9 | -24%
Cc1ccc([C@H]2C[C@H](O)[C@@H](n3cc(-c4ccc(F)cc4)nn3)CN2C(=O)c2cccs2)cc1 | 18µM* | -23% | ? | ? | -11 | ?
CC(=Nc1ccccc1O)c1sc2ccccc2c1O | ? | -8% | -8% | -25% | -2 | -11%
O=C(NCCCCN1CCOCC1)c1cc2ccccc2o1 | . | . | . | . | . | 4%[57.4 µM]
Cc1onc(-c2c(Cl)cccc2Cl)c1C(=O)N1CCCc2ccccc21 | 21µM* | -23% | -26% | 21µM* | 7 | 14%
N#Cc1ccc(NC(=O)CNc2cc(S(=O)(=O)N3CCCCC3)ccc2N2CCCCC2)cc1 | . | . | . | . | . | 16µM*
COc1ccc(/C=C/CN2CCN(Cc3ccc(F)cc3)C(CCO)C2)cc1 (stereo not given) | 29µM* | -8% | -16% | ? | -55* | -2%
O=C(Nc1ccc(F)c(Cl)c1)c1cc(S(=O)(=O)N2CCc3ccccc3C2)ccc1F | ? | . | . | ? | . | -6%
COc1ccc(CCNC(=O)Cn2c(-c3nonc3N)nc3ccccc32)cc1OC | ? | 1% | 0% | -28% | -20 | -16%
O=C(Nc1ccc(SC2CCCC2)cc1)C1CC=CCC1 (stereo not given) | . | . | . | . | . | 6%
Cc1c(C(=O)NCc2ccccc2Cl)sc2nc(-c3ccc(F)cc3)cn12 | 16µM* | . | . | ? | . | 0%

Bioassay records deposited in PubChem by National Center for Advancing Translational Sciences (NCATS).
